Drawing on PubChem BioAssay (EPA / NIEHS), this text covers outcome and AC50 for 32 molecules.

Results filed as inconclusive are left out. Calls of active or inactive are those of the source. Rule for the calls, unless noted: active = hit-call score of the fitted dose curve at least 0.9, where 1 is the maximum; inactive = score below 0.9.

As a reminder, the AC50 is the concentration giving half of the maximal activity seen.

The target of the first assay is Estrogen receptor (Homo sapiens) (UniProt P03372). The experiment in a line: CCTE_Deisenroth_AIME_384WELL_LUC_Shift: CCTE's 384-well Estrogen Receptor Transactivation Assay with AIME metabolic competence data shift (ERTA luciferase; difference in metabolism positive and negative), Deisenroth Lab (AID 2284041).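 Note: shift is response with S9 minus without S9 so positive means metabolism raised ER signal.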 The method in brief: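 Chemicals (0.002–200 uM, 10 points) pre-incubated 2 h with alginate-encapsulated induced male Sprague Dawley rat liver S9 or S9-free, then medium applied 24 h to VM7Luc4E2 cells; luciferase. Endpoint is per-concentration difference, S9-positive minus negative.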
Estrogen receptor (Homo sapiens), sequence (P03372 whole entry, looked up): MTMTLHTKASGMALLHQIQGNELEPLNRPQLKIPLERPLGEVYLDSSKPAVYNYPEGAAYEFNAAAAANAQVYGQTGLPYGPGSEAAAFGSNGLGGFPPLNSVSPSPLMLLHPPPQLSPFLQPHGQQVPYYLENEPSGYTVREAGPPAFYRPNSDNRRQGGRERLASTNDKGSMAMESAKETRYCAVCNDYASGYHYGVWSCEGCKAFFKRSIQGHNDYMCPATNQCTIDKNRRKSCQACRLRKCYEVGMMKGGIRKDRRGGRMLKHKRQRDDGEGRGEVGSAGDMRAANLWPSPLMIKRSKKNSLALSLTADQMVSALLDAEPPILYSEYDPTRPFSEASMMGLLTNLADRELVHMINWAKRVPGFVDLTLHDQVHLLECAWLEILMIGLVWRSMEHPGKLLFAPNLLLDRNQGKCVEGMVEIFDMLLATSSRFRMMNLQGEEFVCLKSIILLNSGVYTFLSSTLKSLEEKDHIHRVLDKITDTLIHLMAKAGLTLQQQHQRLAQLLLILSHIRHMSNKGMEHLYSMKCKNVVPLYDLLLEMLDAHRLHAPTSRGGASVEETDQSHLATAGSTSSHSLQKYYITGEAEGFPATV
With `CC(C)OC=O`, the result was inactive.

On to `Cc1ccc(O)c(-n2nc3ccccc3n2)c1`, for which the result was inactive.

Consider `CC(C)(C)c1cc(Cc2cc(C(C)(C)C)c(O)c(C(C)(C)C)c2)cc(C(C)(C)C)c1O`, for which the result was inactive.

Take `CC(=O)CCC(C)C`: the outcome was inactive.

Take `O=C(c1ccccc1)c1ccc(O)cc1O`: the result was inactive.

`CCN=C1C=CC(=C(c2ccc(N(CC)CC)cc2)c2ccc(N(CC)CC)cc2)c2ccccc21`: the result was inactive.

As for `O=C1C=CC(=O)N1c1ccccc1`, the outcome was inactive.

`CCCCCCCC/C=C\CCCCCCCC(=O)OCC(O)CO` (stereo not drawn): the outcome was inactive.

Regarding `CCCCCCCC/C=C\CCCCCCCC(=O)N(C)CC(=O)O`, the outcome was inactive.

As to `OCC1CCCO1` (stereo not drawn), the outcome was inactive.

As to `CCOC(OCC)OCC`, the result was inactive.

Regarding `CCCCOC(=O)C(C)O` (stereo not drawn), the outcome was inactive.

As for `N#Cc1ccccc1O`, the outcome was inactive.

Test system in another assay: not listed separately
The experiment in a line: CCTE_Shafer_MEA_dev_bursting_electrodes_number: CCTE's Neural Network Formation Assay for Number of Bursting Electrodes, Shafer Lab (AID 2284043; active = hit-call score of the fitted dose curve at least 0.9, where 1 is the maximum;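 for AC50: potency is for loss of bursting electrodes relative to DMSO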). The method in brief: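 Rat cortical primary neurons, 48-well MEA, 16 electrodes/well; dosing DIV 0–12, re-dosed with full media change DIV 5, 9. Recordings DIV 5/7/9/12, AxIS adaptive spike detector; bursting electrode = ≥1 burst/2 min. AUC across days; loss of signal vs DMSO.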
For `O=S(=O)(O)CCC(F)(F)C(F)(F)C(F)(F)C(F)(F)F`, the outcome was inactive.

For the molecule `CNS(=O)(=O)C(F)(F)C(F)(F)C(F)(F)C(F)(F)C(F)(F)C(F)(F)C(F)(F)C(F)(F)F`, the outcome was inactive.

As to `C=CC(=O)OCC(F)(F)C(F)(F)C(F)(F)COC(=O)C=C`, the AC50 was 1.52 µM (active).

For `OCC(F)(F)C(F)(F)C(F)(F)C(F)(F)C(F)(F)C(F)(F)C(F)(F)C(F)(F)CO`, the call was inactive.

Turning to `CCN(CCO)S(=O)(=O)C(F)(F)C(F)(F)C(F)(F)C(F)(F)C(F)(F)C(F)(F)C(F)(F)C(F)(F)F`, the result was inactive.

In the case of `C=CC(=O)OCCC(F)(F)C(F)(F)C(F)(F)C(F)(F)F`, the call was inactive.

`OCC(O)CC(F)(F)C(F)(F)C(F)(F)C(F)(F)F` (stereo not drawn): the outcome was inactive.

For the molecule `OCC(F)(F)C(F)(F)C(F)(F)CO`, the result was inactive.

For `FC(F)(F)C(F)(F)C(F)(F)C(F)(F)C(F)(F)C(F)(F)C(F)(F)CCI`, the molecule was classed as inactive.

For `NC(O)(C(F)(F)F)C(F)(F)F`, the molecule was classed as inactive.

With `OCCCCC(F)(F)C(F)(F)C(F)(F)C(F)(F)F`, the molecule was classed as inactive.

With `OCC(F)(F)C(F)(F)C(F)(F)C(F)(F)C(F)(F)C(F)(F)CO`, the molecule was classed as inactive.

Test system in another assay: not listed separately
The assay is described as follows: CCTE_Shafer_MEA_dev_per_burst_interspike_interval: CCTE's Neural Network Formation Assay for Burst Interspike Interval, Shafer Lab (AID 2284044).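 Note: mean spike spacing inside bursts as AUC over recordings on days 5 7 9 12.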 The method in brief:
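Developmental network-formation MEA in primary rat cortical cultures with exposure spanning days 0–12. Within-burst ISI is averaged per well and integrated across recording days by area under the curve, with DMSO as negative control baseline.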
With `O=S(=O)(O)CCC(F)(F)C(F)(F)C(F)(F)C(F)(F)C(F)(F)C(F)(F)C(F)(F)C(F)(F)F`, the molecule was classed as inactive.

`NC(=O)C(F)(F)C(F)(F)C(F)(F)F`: the molecule was classed as inactive.

Regarding `O=S(=O)(O)CCC(F)(F)C(F)(F)C(F)(F)C(F)(F)F`, the call was inactive.

On to `CNS(=O)(=O)C(F)(F)C(F)(F)C(F)(F)C(F)(F)C(F)(F)C(F)(F)C(F)(F)C(F)(F)F`, for which the molecule was classed as inactive.

As to `C=CC(=O)OCC(F)(F)C(F)(F)C(F)(F)COC(=O)C=C`, the outcome was inactive.

`OC(O)C(F)(F)C(F)(F)F`: the call was inactive.

In the case of `OCC(F)(F)C(F)(F)C(F)(F)C(F)(F)C(F)(F)C(F)(F)C(F)(F)C(F)(F)CO`, the result was inactive.

Take `NC(=O)C(F)(F)C(F)(F)C(F)(F)C(F)(F)C(N)=O`: the outcome was inactive.

For the molecule `CCN(CCO)S(=O)(=O)C(F)(F)C(F)(F)C(F)(F)C(F)(F)C(F)(F)C(F)(F)C(F)(F)C(F)(F)F`, the outcome was inactive.

In the case of `C=CC(=O)OCCC(F)(F)C(F)(F)C(F)(F)C(F)(F)F`, the result was inactive.

Take `OCC(O)CC(F)(F)C(F)(F)C(F)(F)C(F)(F)F` (stereo not drawn): the outcome was inactive.

In the case of `O=C(O)C(F)(F)C(F)(F)C(F)(F)OC(F)(F)F`, the outcome was inactive.

Consider `OCC(F)(F)C(F)(F)C(F)(F)CO`, for which the result was inactive.

Consider `FC(F)(F)C(F)(F)C(F)(F)C(F)(F)C(F)(F)C(F)(F)C(F)(F)CCI`, for which the molecule was called inactive.

Take `NC(=O)C(F)(F)C(F)(F)C(F)(F)C(F)F`: the outcome was inactive.

Take `CO[Si](C)(CCC(F)(F)C(F)(F)C(F)(F)C(F)(F)C(F)(F)C(F)(F)F)OC`: the molecule was called inactive.

For `NC(O)(C(F)(F)F)C(F)(F)F`, the outcome was inactive.

For `OCCCCC(F)(F)C(F)(F)C(F)(F)C(F)(F)F`, the result was inactive.

On to `OCC(F)(F)C(F)(F)C(F)(F)C(F)(F)C(F)(F)C(F)(F)CO`, for which the result was inactive.

Test system in a further assay: not listed separately
The assay is described as follows: CCTE_Shafer_MEA_dev_burst_duration_mean: CCTE's Neural Network Formation Assay for Mean Burst Duration, Shafer Lab (AID 2284045).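 For AC50: curve fitted for loss meaning shorter burst duration than DMSO.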 The method in brief:
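Rat cortical cultures, 1.5 x 10^5 cells/well with laminin drop; continuous dosing days 0–12, media plus treatment refreshed DIV 5, 9. AxIS adaptive spike detection; mean single-electrode burst duration, AUC over four recordings, negative direction vs DMSO.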
For the molecule `O=S(=O)(O)CCC(F)(F)C(F)(F)C(F)(F)C(F)(F)C(F)(F)C(F)(F)C(F)(F)C(F)(F)F`, the call was inactive.

In the case of `NC(=O)C(F)(F)C(F)(F)C(F)(F)F`, the molecule was called inactive.

On to `O=S(=O)(O)CCC(F)(F)C(F)(F)C(F)(F)C(F)(F)F`, for which the result was inactive.

Consider `CNS(=O)(=O)C(F)(F)C(F)(F)C(F)(F)C(F)(F)C(F)(F)C(F)(F)C(F)(F)C(F)(F)F`, for which the molecule was classed as inactive.

Regarding `C=CC(=O)OCC(F)(F)C(F)(F)C(F)(F)COC(=O)C=C`, the AC50 is 3.86 µM (active).

As for `OC(O)C(F)(F)C(F)(F)F`, the molecule was classed as inactive.

As for `OCC(F)(F)C(F)(F)C(F)(F)C(F)(F)C(F)(F)C(F)(F)C(F)(F)C(F)(F)CO`, the molecule was classed as inactive.

For `NC(=O)C(F)(F)C(F)(F)C(F)(F)C(F)(F)C(N)=O`, the outcome was inactive.

Take `CCN(CCO)S(=O)(=O)C(F)(F)C(F)(F)C(F)(F)C(F)(F)C(F)(F)C(F)(F)C(F)(F)C(F)(F)F`: the molecule was called inactive.

Turning to `C=CC(=O)OCCC(F)(F)C(F)(F)C(F)(F)C(F)(F)F`, the outcome was inactive.

In the case of `OCC(O)CC(F)(F)C(F)(F)C(F)(F)C(F)(F)F` (stereo not drawn), the outcome was inactive.

As for `O=C(O)C(F)(F)C(F)(F)C(F)(F)OC(F)(F)F`, the molecule was called inactive.

`OCC(F)(F)C(F)(F)C(F)(F)CO`: the concentration at half-maximal activity (AC50) was 15 µM (active).

Consider `FC(F)(F)C(F)(F)C(F)(F)C(F)(F)C(F)(F)C(F)(F)C(F)(F)CCI`, for which the call was inactive.

Turning to `NC(=O)C(F)(F)C(F)(F)C(F)(F)C(F)F`, the call was inactive.

Turning to `CO[Si](C)(CCC(F)(F)C(F)(F)C(F)(F)C(F)(F)C(F)(F)C(F)(F)F)OC`, the outcome was inactive.

Consider `NC(O)(C(F)(F)F)C(F)(F)F`, for which the outcome was inactive.

Regarding `OCCCCC(F)(F)C(F)(F)C(F)(F)C(F)(F)F`, the call was inactive.

`OCC(F)(F)C(F)(F)C(F)(F)C(F)(F)C(F)(F)C(F)(F)CO`: the call was inactive.
